Screening results deposited in PubChem BioAssay by National Center for Advancing Translational Sciences (NCATS).
This is a sample that favours compounds with a hit; in the whole collection about 19% have one here.
Pf growth 96h: Primary qHTS for delayed death inhibitors of the malarial parasite plastid, 96 hour incubation | 6.9% of 320,000 active | Potency, µM (top dose mostly 28.7 µM), for the others: at the top dose activity change, negative = inhibition, usual class: inhibitors | P. falciparum luciferase reporter growth, 96 h; also: potency is read from the fitted curve at half-maximal effect; % is scaled to controls: 0 for no effect and ±100 for the full control effect
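Compounds incubated with erythrocytes infected by luciferase-expressing P. falciparum (2% hematocrit, 0.05% parasitemia final) for 96 hours, 37 C in 5% CO2. Growth inhibition scored as decreased luciferase luminescence.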
CHX counter: Cycloheximide Counterscreen for Small Molecule Inhibitors of Shiga Toxin | cell reporter, cycloheximide protein synthesis inhibition counterscreen | max response, % | 12% of 300,000 active | AID 2314, 2010; in the data active = max response mostly above about 13%, no sharp cut-off; inactive = mostly below about 14%; also: read at 38.3 µM for the half of the compounds with a filed dose; 0% is about no effect
AMA1 RON2 block: qHTS for Inhibitors of AMA1-RON; Towards Development of Antimalarial Drug Lead: Primary Screen; Plasmodium falciparum AMA1 (3D7) - RON2 peptide interaction; AlphaScreen AMA1-biotinylated RON2 peptide binding; Potency, µM (highest dose often 58.2 µM), for the others: at the top dose activity change, negative = inhibition, actives largely listed as inhibitors; 0.2% of 360,000 active;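 also: potency is read from the fitted curve at half-maximal effect; 0% = vehicle wells and -100% = peptide control; nearly all actives have a fitted effect of over 45% in size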
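AMA1 (3D7) with his tag at 25 nM final met compounds first, then biotinylated RON2 peptide at 25 nM; detection used donor plus acceptor beads, 10 µg/mL apiece, read by AlphaScreen after 30 min at room temperature.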
SARS PLP yeast: qHTS of Yeast-based Assay for SARS-CoV PLP; S. cerevisiae expressing SARS-CoV PLpro, growth rescue; Potency, µM (top dose mostly 32.9 µM), inactives show top-dose activity, positive = growth rescue, usual class: activators; 0.19% of 330,000 active; calls by dose curve; also: potency is read from the fitted curve at half-maximal effect; 0% is about no effect; nearly all actives have a fitted effect of over 55% in size
Pf growth 48h: Primary qHTS for delayed death inhibitors of the malarial parasite plastid, 48 hour incubation; P. falciparum luciferase growth in erythrocytes, 48 h; Potency, µM (top dose mostly 28.7 µM), for the others: at the top dose activity change, negative = inhibition, most hits filed as inhibitors; 5.9% of 310,000 active; also: potency is read from the fitted curve at half-maximal effect; % is scaled to controls: 0 for no effect and ±100 for the full control effect
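Luciferase-expressing parasites in RBCs, 2% Hct / 0.1% parasitemia final; RPMI 1640 + 0.5% Albumax; 37 C, 5% CO2, one generation; luminescence read-out, lower signal = inhibition.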
Shiga toxin inh: A qHTS for Small Molecule Inhibitors of Shiga Toxin; AID 2315, 2010; inhibition, % at 38.7 µM; Vero cells, Shiga toxin protein synthesis inhibition reporter; 9.2% of 290,000 active; in the data active = inhibition mostly above about 28%, no sharp cut-off; inactive = mostly below about 43%; also: 0% is about no effect
Active calls of the source: *; ? = inconclusive; . = not tested or not shown; [ ] = remark or other dose. Unless noted, calls follow the shape of the dose curve; as a rule, active = well fitted curve in the direction sought with a large enough effect; inconclusive = small, poorly fitted or top-dose-only effect, or another doubt; inactive = no such curve, though single readings can be large; an effect the other way counts as inactive or inconclusive.

SMILES	Pf growth 96h	CHX counter	AMA1 RON2 block	SARS PLP yeast	Pf growth 48h	Shiga toxin inh
C#CCn1c(S(=O)(=O)Cc2ccccc2Cl)nc(-c2ccccc2)c1-c1ccccc1	?	6	-1%	-1%	8.3µM*	-5
Cc1ccc(OCCCC(=O)N2CCOCC2)cc1	6%	0	6%	-2%	45%	65
Fc1ccc(OCc2nc(-c3ccc(Br)o3)no2)c(F)c1	?	18*	22%	-10%	.	62*
O=C(Nc1ccc2ccccc2n1)c1ccccc1Br	160%	41*	1%	-3%	83%	131*
O=C(Cc1ccccc1)NCc1ccncc1	?	42*	-3%	-1%	48%	67*
COc1ccc(C2(C)NC(=O)N(CC(=O)Nc3ccc(C)cc3Br)C2=O)cc1OC (stereo not given)	3.7µM*	-3	-3%	2%	?	-10
O=C(NCc1ccc2c(c1)OCO2)C1CCN(S(=O)(=O)c2ccc(F)cc2)CC1	?	3	2%	3%	6%	-3
COc1ccccc1CNC(=O)C1CCC(CNS(=O)(=O)c2ccc(F)cc2)CC1 (stereo not given)	0%	-2	10%	13%	0%	3
N/C(CC1CC1(Cl)Cl)=N\OC(=O)c1ccccc1 (stereo not given)	?	45*	12%	-6%	?	71*
COc1ccc(CNc2ccc3c(c2)ncn3C)cc1OC	14%	-1	18%	5%	1%	-6
CC(=O)OCCCNc1cc(SCc2ccco2)c2nonc2c1[N+](=O)[O-]	2.3µM*	-2	-11%	18%	2%	-6
CCOC(=O)c1c(C)[nH]c(C)c1C(=O)CN1C(=O)NC2(CCCCCC2)C1=O	?	.	-8%	-10%	6.6µM*	.
O=C(Nc1ccnc(-c2cccnc2)n1)c1cccs1	0%	0	4%	0%	-9%	-8
OC[C@H]1OC(O)[C@H](O)[C@@H]1O (stereo not given in full)	13%	.	5%	.	?	.
NS(=O)(=O)c1ccc(NC(=O)/C=C/c2ccccc2[N+](=O)[O-])cc1	-19%	-3	4%	3%	-26%	22
CCOc1ccc2nc(SCC(=O)NC3CC3)sc2c1	61%	15*	-10%	-1%	21%	20
CCCCn1c(-c2ccco2)nc2oc3ccccc3c(=O)c2c1=O	9.3µM*	0	-6%	0%	?	-2
Cc1ccc(Cl)c2sc(N3CCN(C(=O)c4ccco4)CC3)nc12	?	.	-14%	-17%	?	.
COc1cc(/C=C/c2ccc3cccc(OC)c3n2)c(O)c([N+](=O)[O-])c1	-3%	1	-11%	-1%	?	18
CCOC(=O)c1c(S(=O)(=O)NCCc2ccc(OC)c(OC)c2)c(C)n(C)c1C	?	3	9%	4%	8%	-4
COC(=O)N/N=C/c1cc(N=Nc2ccccc2Cl)ccc1O	7.4µM*	15	27%	-2%	?	22
O=C(C1=C[C@H](c2ccc(Br)cc2)C[C@H](OCc2ccc(CO)cc2)O1)N1CCN(Cc2ccc3c(c2)OCO3)CC1	7.4µM*	-4	-19%	-1%	?	-4
COc1ccc(Cn2c(-c3ccco3)nc3oc4ccccc4c(=O)c3c2=O)cc1	27%	0	-16%	-3%	18%	-2
O=C(NCCc1ccccc1)c1cc2ncc(Br)cn2n1	.	26*	-20%	1%	34%	46
Oc1cccc(CN2CCCCC2)c1	?	-3	35%	16%	-10%	-6
SMILES	Pf growth 96h	CHX counter	AMA1 RON2 block	SARS PLP yeast	Pf growth 48h	Shiga toxin inh
Cc1ccccc1C(=O)NC1CCN(Cc2nnnn2C2CCCC2)CC1	6.6µM*	-2	38%	15%	-9%	0
O=C(Cn1c(=O)n(Cc2ccco2)c(=O)c2c3c(sc21)CCCCC3)Nc1ccccc1	12µM*	6	-23%	0%	?	15
CCO[C@@H]1OC(C(=O)NCc2ccccc2)=C[C@H](c2ccc(C(F)(F)F)cc2)[C@H]1CCCO	8.3µM*	-1	25%	-3%	4.7µM*	-5
CCOC(=O)c1ccc(-n2c(N)c(C(=O)NCc3ccco3)sc2=S)cc1	13%	-4	-29%	-11%	?	-15
COc1cc(/C=C(/C(=O)c2cccs2)c2nc3ccccc3[nH]2)cc(OC)c1O	?	24*	39%	7%	.	91*
Cc1nn(C)cc1S(=O)(=O)Nc1ccc(C(F)(F)F)cc1	-6%	-2	-4%	1%	32%	5
O=C(NCCCl)Nc1cccnc1Cl	-3%	12*	-15%	-1%	6%	13
O=C(O)c1cccc(NC(=S)NC(NC(=O)c2ccccc2[N+](=O)[O-])C(Cl)(Cl)Cl)c1 (stereo not given)	-25%	7	-2%	0%	-2%	22
Nc1nnc(SCC(=O)Nc2cccnc2Cl)s1	41%	.	57%	.	20%	.
Cc1ccnc(NC(=O)c2cccc(NC(=O)c3ccccc3C)c2)c1	8%	12	8%	-4%	18%	13
COc1ccc(-c2nc3ccccc3s2)cc1O	-11%	7	12%	-18%	-22%	15
Cc1ccc(S(=O)(=O)N2CCC(C(=O)NCc3ccccc3CN3CCCC3)CC2)cc1	.	.	8%	0%	.	.
CN(C1CCCCC1)S(=O)(=O)c1ccc(Cl)c(C(=O)O)c1	17%	-4	2%	-2%	7%	-9
Cc1cc(C)c2c(n1)sc1c(-c3ccccc3)c(C#N)c(N)nc12	2%	-3	-2%[2.32 µM]	-2%	5%	21
CC(C)Cc1nnc(NC(=O)CN2C(=O)NC3(CC(C)CC(C)(C)C3)C2=O)s1 (stereo not given)	17µM*	.	16%	1%	?	.
CC(NC(=O)Nc1nnc(C(F)(F)F)s1)(C(F)(F)F)C(F)(F)F	5%	1	2%	-35%	3.3µM*	20
OCC1(Cc2ccccc2)CCN(Cc2ccc(C(F)(F)F)cc2)CC1	0%	-2	9%	19%	?	-8
CCCCOc1cccc(C(=O)Nc2ccc(NC(=O)c3cccs3)cc2)c1	4.7µM*	-1	-2%	1%	0%	28
CC1CC(C)CN(CCCNC(=O)CN2C(=O)COc3ccc(S(=O)(=O)N4CCOCC4)cc32)C1 (stereo not given)	58%	-5	-5%	-3%	27%	-5
CC(C)Oc1cccc(C(=O)C2CCCN(Cc3cccn3-c3cccnc3)C2)c1 (stereo not given)	12µM*	2	-21%	12%	?	-21
O=C(c1cc(COc2ccc(F)c(F)c2)on1)N1CCN(C2CCCCC2)C(=O)C1	-15%	31*	-2%	-2%	?	59
CCC(Sc1nncn1C)C(=O)Nc1nnc(-c2ccccc2Cl)s1 (stereo not given)	9%	17*	0%	1%	-3%	27
